From PubChem BioAssay
Unmarked numbers belong to inactive results. Entries that show only a call come without a potency. For some of these results: Potency and affinity values are given separately. Activity calls are given as the source filed them. Unless noted, no rule for the calls is given here.

Tests used:
[1] = antimalarial activity against Dd2 strain (AID 2302;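 active = growth inhibition above 50% at the single 2 µM test dose, taken to imply half-maximal potency below 2 µM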); details: P. falciparum Dd2 in RBCs, LDH growth readout, 72 h; at 2 µM; hits give high values
[2] = HepG2 cytotoxicity, primary screen, cytotoxicity control for P. falciparum antimalarial project, cell-based, ATP luminescence (AID 2303;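 active = inhibition above 50%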); details: HepG2 viability, 24-48 h, at 10 µM, hits give high values
[3] = target: L-lactate dehydrogenase (Plasmodium falciparum (isolate CDC / Honduras)) (UniProt Q27743); assay: PfLDH activity inhibition – cell lysate, 3D7 strain, counter-screen for P. falciparum growth inhibition project (AID 2304); details: P. falciparum 3D7 crude extract, LDH APAD/NBT absorbance; at 2 µM; hits give high values
L-lactate dehydrogenase (Plasmodium falciparum (isolate CDC / Honduras)), sequence (Q27743 whole entry, looked up): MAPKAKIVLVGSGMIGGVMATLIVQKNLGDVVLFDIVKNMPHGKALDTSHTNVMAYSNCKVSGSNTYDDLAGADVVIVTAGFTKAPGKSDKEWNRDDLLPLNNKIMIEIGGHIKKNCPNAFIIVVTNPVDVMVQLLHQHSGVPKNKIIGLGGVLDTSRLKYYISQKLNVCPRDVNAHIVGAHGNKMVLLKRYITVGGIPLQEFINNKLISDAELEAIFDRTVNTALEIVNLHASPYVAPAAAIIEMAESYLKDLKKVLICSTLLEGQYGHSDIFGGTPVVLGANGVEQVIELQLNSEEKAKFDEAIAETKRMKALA

[4] = inhibition of 3D7 malaria parasite growth – strain 3D7 (AID 2306); details: P. falciparum 3D7 erythrocytic growth, LDH absorbance, 72 h; at 2 µM; hits give high values
[5] = target: Calcium-dependent protein kinase 1 (Plasmodium falciparum (isolate 3D7)) (UniProt P62344); assay: PfCDPK1 kinase inhibitors, biochemical, TCAMS library (AID 1159585; cut-off not given, nearly all actives have IC50 up to about 0.98 µM;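 also: inhibitors leave more ATP so luminescence rises with inhibition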); details: recombinant PfCDPK1, Kinase-Glo ATP depletion luminescence
Calcium-dependent protein kinase 1 (Plasmodium falciparum (isolate 3D7)), sequence (P62344 whole entry, looked up): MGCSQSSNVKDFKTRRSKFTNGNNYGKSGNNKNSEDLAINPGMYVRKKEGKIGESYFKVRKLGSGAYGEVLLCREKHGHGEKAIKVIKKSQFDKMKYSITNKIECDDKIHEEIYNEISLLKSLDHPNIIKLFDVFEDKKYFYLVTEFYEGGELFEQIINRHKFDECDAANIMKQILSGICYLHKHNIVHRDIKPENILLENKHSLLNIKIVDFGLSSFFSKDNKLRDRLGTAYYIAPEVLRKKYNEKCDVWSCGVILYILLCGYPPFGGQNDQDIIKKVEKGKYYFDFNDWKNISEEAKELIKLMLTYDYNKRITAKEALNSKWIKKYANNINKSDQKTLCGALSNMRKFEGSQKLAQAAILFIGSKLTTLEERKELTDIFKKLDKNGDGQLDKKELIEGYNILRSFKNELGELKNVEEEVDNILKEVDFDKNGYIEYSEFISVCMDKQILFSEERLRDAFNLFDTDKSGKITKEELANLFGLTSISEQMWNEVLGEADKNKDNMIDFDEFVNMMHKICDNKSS

[6] = target: Plasmodium falciparum protein kinase 6 (PK6, PF3D7_1337100) (UniProt Q8IDW1); assay: PfPK6 kinase inhibitors, biochemical, TCAMS library (AID 1159586); details: recombinant PfPK6, Kinase-Glo ATP depletion luminescence
Plasmodium falciparum protein kinase 6 (PK6, PF3D7_1337100), sequence (Q8IDW1 1-305): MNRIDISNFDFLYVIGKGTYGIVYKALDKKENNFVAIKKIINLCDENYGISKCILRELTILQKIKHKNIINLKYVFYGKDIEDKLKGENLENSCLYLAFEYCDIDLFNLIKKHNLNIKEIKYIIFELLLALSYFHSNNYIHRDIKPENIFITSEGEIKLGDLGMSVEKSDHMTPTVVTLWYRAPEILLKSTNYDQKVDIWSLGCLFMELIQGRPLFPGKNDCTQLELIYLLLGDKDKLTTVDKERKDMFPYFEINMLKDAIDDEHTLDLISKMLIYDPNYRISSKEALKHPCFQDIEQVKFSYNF

[7] = target: Protein kinase 7 (PK7), Plasmodium falciparum 3D7 (PF3D7_0213400) (UniProt Q7YTF7); assay: inhibition of Plasmodium PK7 catalytic activity – biochemical, TCAMS antimalarial set, Kinase-Glo luminescence (AID 1159587); details: recombinant PfPK7, Kinase-Glo ATP depletion luminescence
Protein kinase 7 (PK7), Plasmodium falciparum 3D7 (PF3D7_0213400), sequence (Q7YTF7 1-343): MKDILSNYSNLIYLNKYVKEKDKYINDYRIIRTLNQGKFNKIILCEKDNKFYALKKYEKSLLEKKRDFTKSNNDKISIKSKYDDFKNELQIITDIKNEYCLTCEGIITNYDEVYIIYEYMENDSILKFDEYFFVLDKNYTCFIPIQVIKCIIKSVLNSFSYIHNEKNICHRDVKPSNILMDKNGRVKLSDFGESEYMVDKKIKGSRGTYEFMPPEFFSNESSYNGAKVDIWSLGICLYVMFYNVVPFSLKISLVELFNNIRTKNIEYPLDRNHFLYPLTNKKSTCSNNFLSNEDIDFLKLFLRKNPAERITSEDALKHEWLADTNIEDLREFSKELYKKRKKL

[8] = target: Calcium-dependent protein kinase 4 (Plasmodium falciparum (isolate 3D7)) (UniProt Q8IBS5); assay: PfCDPK4 kinase inhibitors, biochemical, TCAMS library (AID 1159588; cut-off not given, nearly all actives have IC50 up to about 0.91 µM); details: recombinant PfCDPK4, Kinase-Glo ATP depletion luminescence
Calcium-dependent protein kinase 4 (Plasmodium falciparum (isolate 3D7)), sequence (Q8IBS5 whole entry, looked up): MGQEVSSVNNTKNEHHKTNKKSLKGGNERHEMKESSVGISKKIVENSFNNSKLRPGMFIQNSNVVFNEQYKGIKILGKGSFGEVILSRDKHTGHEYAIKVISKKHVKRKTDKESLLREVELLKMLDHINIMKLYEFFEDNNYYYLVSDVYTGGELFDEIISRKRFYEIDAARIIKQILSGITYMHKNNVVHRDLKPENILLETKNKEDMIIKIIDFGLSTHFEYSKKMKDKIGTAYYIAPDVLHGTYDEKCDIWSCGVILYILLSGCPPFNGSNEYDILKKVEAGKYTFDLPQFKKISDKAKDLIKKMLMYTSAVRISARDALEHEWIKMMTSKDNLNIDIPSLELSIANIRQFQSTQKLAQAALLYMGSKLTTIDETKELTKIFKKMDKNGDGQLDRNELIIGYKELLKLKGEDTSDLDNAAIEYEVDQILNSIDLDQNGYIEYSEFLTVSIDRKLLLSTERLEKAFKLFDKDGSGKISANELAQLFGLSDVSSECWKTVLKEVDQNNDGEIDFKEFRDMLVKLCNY

Structure (SMILES)	growth inhibition [1]	inhibition [2]	inhibition [3]	growth inhibition [4]	outcome [5]	outcome [6]	outcome [7]	outcome [8]
O=C(Nc1ccc(-c2nc3ccccc3[nH]2)cc1)c1ccc(S(=O)(=O)N2CCCCCC2)cc1	21%	8%	-6%	97% (active)	inactive	inactive	inactive	inactive
CC(C)OC(=O)c1ccc(NC(=O)N[C@@H](Cc2ccc(O)cc2)C(=O)NC2CCC(CCN3[C@@H]4CC[C@H]3c3ccccc34)CC2)cc1 (stereo not given in full)	67% (active)	3%	3%	95% (active)	inactive	inactive	inactive	inactive
Cc1cc(NN=Cc2ccccc2Cl)c2cccc(C)c2n1	98% (active)	10%	2%	97% (active)	inactive	inactive	inactive	inactive
CN1CCCN(Cc2ccc(-c3cccc(NC(=O)c4cccc(Cl)c4)c3)cc2)CC1	32%	33%	-3%	100% (active)	inactive	inactive	inactive	inactive
Cc1cccc(CN2CCC(Oc3ccc(NC(=O)c4cccs4)cc3Cl)CC2)n1	88% (active)	27%	7%	86% (active)	inactive	inactive	inactive	inactive
COc1ccc(CCNC(=O)c2ccccc2O)cc1-c1ccc(C(C)(C)C)cc1	96% (active)	25%	0%	95% (active)	inactive	inactive	inactive	inactive
O=C(Nc1ccc(Cl)cc1)Nc1ccc(-c2cccc(-c3nc4ccccc4[nH]3)c2)cc1	78% (active)	69% (active)	-3%	100% (active)	inactive	inactive	inactive	inactive
CC(C)c1ccc(NC(=O)NCC2CCCN(CCCCCNC(=O)/C=C/c3ccc(Cl)c(Cl)c3)C2)cc1 (stereo not given)	6%	87% (active)	-13%	98% (active)	inactive	inactive	inactive	inactive
COc1ccc2nc(C)cc(NN=Cc3ccc([N+](=O)[O-])cc3)c2c1	70% (active)	-3%	-5%	103% (active)	inactive	inactive	inactive	inactive
COc1ccccc1C1CN(CCNC(=O)c2ncc(C)[nH]2)Cc2ccccc2O1 (stereo not given)	86% (active)	4%	0%	90% (active)	inactive	inactive	inactive	inactive
Cc1cc(N(C)C)nc(Nc2ccc(NC(=O)c3cccc(F)c3)cc2)n1	62% (active)	-8%	4%	100% (active)	inactive	inactive	inactive	inactive
CS(=O)(=O)c1ccc(CCNCc2ccc(-c3ccc(CN(C(=O)C4CC(=O)c5ccccc54)C4CCN(Cc5ccccc5)CC4)cc3)nc2)cc1 (stereo not given)	49%	9%	9%	100% (active)	inactive	inactive	inactive	inactive
CC1CN(Cc2ccccc2)CCN1c1ccc(NC(=O)c2ccc(F)cc2)cc1 (stereo not given)	89% (active)	-6%	-5%	87% (active)	inactive	inactive	inactive	inactive
COc1ccc2ncc(C#N)c(CCN3CCC(NCc4ccc5c(n4)NC(=O)CS5)CC3)c2n1	17%	9%	-1%	89% (active)	inactive	inactive	inactive	inactive
O=C(Nc1cccc(CN2CCCN(Cc3ncc[nH]3)CC2)c1)c1cc2ccccc2s1	35%	22%	-2%	99% (active)	inactive	inactive	inactive	inactive
CCN(CC)CCOC(=O)c1ccc(NC(=O)c2cn(-c3ccccc3)nc2-c2cccs2)cc1	59% (active)	25%	3%	100% (active)	inactive	inactive	inactive	inactive
CC(C)N1CCN(C(=O)c2ccc(CNCCCN3CCN(c4cccc(Cl)c4Cl)CC3)s2)CC1	44%	51% (active)	-3%	102% (active)	inactive	inactive	inactive	inactive
Fc1ccc2nc(-c3cccc(-c4ccc(CN5CCN(c6cnccn6)CC5)cc4)c3)[nH]c2c1	31%	19%	-4%	96% (active)	inactive	inactive	inactive	inactive
CCCCCCCN(Cc1ccc(OC(C)(C)C(=O)OCC)cc1)C(=O)Nc1ccccc1OC(F)(F)F	68% (active)	-2%	3%	95% (active)	inactive	inactive	inactive	inactive
O=C(Nc1cccc(N2CCC(NCCCn3ccnc3)CC2)c1)c1cccc(C(F)(F)F)c1	2%	8%	3%	101% (active)	inactive	inactive	inactive	inactive
